The panel holds about 83,000 compounds, 20% with a hit somewhere; the sample as a whole holds those more often.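 For each line, cells grew in 96-well plates with the test compound present at a single concentration for 48 hours.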 Values without a mark were called inactive. Activity calls are given as the source filed them.
system: SNB-75 CNS; assay: NCI-60 one-dose screen, 48 h (100 = growth as untreated, 0 = no growth, -100 = all killed); conditions: 10 µM unless noted
Description: Growth inhibition of the SNB-75 human tumor cell line is measured as a screen for anti-cancer activity. Cells are grown in 96 well plates and exposed to the test compound for 48 hours. Compounds are tested at a single concentration, which is 10^-5 M for most compounds. The reported endpoint is percent growth (GI% or GIPRCNT), where numbers from 0 - 100% represent growth inhibition, and numbers from -100% - 0 represent cell death. For example, a value of 40 represents 60% growth inhibition. A value of 0 means no net growth occurred over the course of the experiment. A value of -40 indicates 40% of cells at the beginning of the experiment died by the end of the experiment. A value of -100 means all cells are dead at the end of the experiment.
NCI-60 Human Tumor Cell Lines Screen was performed using the standard one-dose NCI protocol, which is described in more detail at https://dtp.cancer.gov/discovery_development/nci-60/default.htm.
Compounds with GIPRCNT values below 10 were considered active. Activity score was based on GIPRCNT using the following formula: […]
Score is 0 for GIPRCNT values of 100 or above, 50 for GIPRCNT values of 0, and 100 for GIPRCNT values of -100.

Row | Structure (SMILES) | growth
1 | O=C(CN1CCN(c2ccc(Cl)cc2)CC1)N1CCN(c2nnc(-c3ccc(Cl)cc3)c(-c3ccc(Cl)cc3)n2)CC1 | 75.6%
2 | Cc1ccc(-c2cc(-c3ccccc3)n(-c3ccccc3)n2)cc1 | 99.4%
3 | C#C[C@]1(O)CCC2C3CCc4cc(O)ccc4C3CC[C@@]21C (stereo not given in full) | 38.8%
4 | Cc1cc(C)nc(NS(=O)(=O)c2ccc(Nc3nc4nc(SCc5ccccc5)nc(-c5ccc(O)cc5)c4c(=O)[nH]3)cc2)n1 | 88.3%
5 | CCOc1cc(CCNS(=O)(=O)c2ccc(C)cc2)c(C(C)=O)cc1OCC | 93.3% [100 µM]
6 | Cc1n(Cc2ccc3ccccc3c2)c2ccccc2[n+]1Cc1ccc2ccccc2c1 | -46.2% (active)
7 | O=C(Oc1cccc2ccccc12)c1ccccc1C(=O)c1ccccc1 | 98.1%
8 | CC(=O)OC1Oc2cc(C)c(C)cc2-c2oc(=O)c(-c3ccccc3)cc21 (stereo not given) | -1.15% (active)
9 | O=C(Nc1nc(-c2ccc(Cl)cc2)cs1)c1cc(-c2ccc(Br)cc2)nc2ccc(Cl)cc12 | 32.7%
10 | Cc1nn(-c2ccccc2)cc1/C=C1\SC(N2CCCCC2)=NC1=O | 102%
11 | COC(=O)[C@H](Cc1cn(C)cn1)NC(=O)[C@@H](NC(=O)Nc1cc(C(F)(F)F)cc(C(F)(F)F)c1)C(C)C | -99.8% [100 µM] (active)
12 | CCOC(=O)c1sc(NC(=O)COc2ccc(/C=C3\CCc4cc(OC)ccc4C3=O)cc2)nc1C | 105%
13 | O=CN1N=C(c2ccc(Cl)cc2)CC1c1cccc(Nc2ccnc3cc(Cl)ccc23)c1 (stereo not given) | 1.24% (active)
14 | COc1cccc(C2=NN(C(C)=O)C(c3cc(OC)c(OC)c(OC)c3)C2)c1 (stereo not given) | -30.1% (active)
15 | CCN1CC2=C(Nc3nc(SC)[nH]c(=O)c3C2c2cc(OC)c(OC)c(OC)c2)/C(=C/c2cc(OC)c(OC)c(OC)c2)C1 (stereo not given) | 92.2%
16 | CCN(CC)CCCCCCCNc1c2ccc(Cl)cc2nc2ccc(OC)cc12 | -94.1% (active)
17 | O=[N+]([O-])c1ccc(NS(=O)(=O)c2ccc(Cl)c(Cl)c2)cc1 | 86.7%
18 | O=c1c2c(=NCCCN3CCCC3)cc3c(=O)n(CCCN4CCCC4)c(=O)c4c(NCCCN5CCCC5)cc(c(O)n1CCCN1CCCC1)c2c4-3 | -83.1% (active)
19 | Cc1cc2ccccn2c1C(=O)c1ccc(C(=O)c2ccccc2)cc1 | 93.5%
20 | Cc1sc2nc(N3CCCCC3)[nH]c(=O)c2c1C | 91%

Row | Structure (SMILES) | growth
21 | CC(=O)Nc1cc(C(c2ccccc2)c2ccccc2)cc(C(c2ccccc2)c2ccccc2)c1C | 34.2%
22 | O=C(CSc1ncc(-c2ccccc2)n1-c1ccccc1)Nc1ccc(-c2nc3ccccc3s2)cc1 | 103%
23 | Cc1ccc2nc(SCC(=O)Nc3ccc(-c4nc5ccccc5s4)c(Cl)c3)[nH]c2c1 | 94.6%
24 | Cc1ccc(S(=O)(=O)N2CCN(C(=O)CSc3nc4ccc(C)cc4[nH]3)CC2)cc1 | 109%
25 | CCCCCCCC[Si](OCC)(OCC)OCC | 85.2%
26 | Cc1ccc(S(=O)(=O)NCCN2c3nc4ccccc4cc3Sc3cc4ccccc4nc32)cc1 | -13% (active)
27 | COc1ccccc1NC(=O)c1sc2nc3c(cc2c1N)C(=O)CCC3 | 56.6%
28 | C=CCN(/C=C/CN(CC=C)CC=C)CC=C | 85.8%
29 | Cc1ccc(C2=NNC(c3sc(Cl)nc3Cl)C2)cc1 (stereo not given) | 96%
30 | CNCCCn1c2c(c3ccc(F)cc3c1=O)C(=O)c1cc(OC)cnc1-2 | -23.4% (active)
31 | c1cc[n+](Cc2ccnc3ccccc23)cc1 | 53.6%
32 | O=c1[nH]c(SCc2ccccc2)nc2nc(Nc3ccc(NC(=S)Nc4ccccc4)cc3)nc(-c3ccc(O)cc3O)c12 | 84.6%
33 | CN1CCN(CCCOc2ccc3ncnc(Nc4ccc(OCc5cccc(F)c5)c(Cl)c4)c3c2)CC1 | 65.1%
34 | CCOc1cc(/C=C/C(=O)C(C(=O)/C=C/c2ccc(OC(=O)CNc3nnc(C)s3)c(OCC)c2)C(=O)CNc2nnc(C)s2)ccc1OC(=O)CNc1nnc(C)s1 | -15.8% (active)
35 | COc1cc(/C=N/NC(=O)c2ccc(C(F)(F)F)nc2Nc2cc(Cl)ccc2C)cc(OC)c1OC | 96%
36 | O=C1C=CC(=O)N1c1ccccn1 | 89.3%
37 | O=C(/C=C/c1ccc(C(F)(F)F)cc1)c1ccc(Nc2nc(NCCO)nc(NCCO)n2)cc1 | 55.8%
38 | COc1cnc2c(c1)C(=O)c1c-2n(CCCN2CCCC2)c(=O)c2cc(F)ccc12 | -18.9% (active)
39 | Cc1ccc(OCC(=O)Nc2ccc(Oc3ccccc3)cc2)c([N+](=O)[O-])n1 | 78.8%
40 | O=C(NN1C(=O)c2cc(C(=O)O)c(C(=O)O)cc2C1=O)c1ccncc1 | 145%
